Laboratory results: PubChem BioAssay (NCI)
This is part of a sample that, as a whole, favours compounds with a hit. Of some 83,000 tested, about 20% had one in any assay.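 Values shown are percent growth following 48 h exposure of cells in 96-well plates to a single concentration of compound; below 10 was considered active.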 Activity calls are given as the source filed them.

Tested on: CCRF-CEM leukemia
Experiment: NCI-60 one-dose screen, 48 h (100 = growth as untreated, 0 = no growth, -100 = all killed)
Settings: 10 µM
Method: Growth inhibition of the CCRF-CEM human tumor cell line is measured as a screen for anti-cancer activity. Cells are grown in 96 well plates and exposed to the test compound for 48 hours. Compounds are tested at a single concentration, which is 10^-5 M for most compounds. The reported endpoint is percent growth (GI% or GIPRCNT), where numbers from 0 - 100% represent growth inhibition, and numbers from -100% - 0 represent cell death. For example, a value of 40 represents 60% growth inhibition. A value of 0 means no net growth occurred over the course of the experiment. A value of -40 indicates 40% of cells at the beginning of the experiment died by the end of the experiment. A value of -100 means all cells are dead at the end of the experiment.
NCI-60 Human Tumor Cell Lines Screen was performed using the standard one-dose NCI protocol, which is described in more detail at https://dtp.cancer.gov/discovery_development/nci-60/default.htm.
Compounds with GIPRCNT values below 10 were considered active. Activity score was based on GIPRCNT using the following formula: […]
Score is 0 for GIPRCNT values of 100 or above, 50 for GIPRCNT values of 0, and 100 for GIPRCNT values of -100.

SMILES	growth
O=[N+]([O-])c1cccc(-c2nnc3c(/C=C/c4ccccc4O)nc4ccccc4n23)c1	47.5% (inactive)
COc1ccc(C2c3sc4ccc(C)cc4c3Oc3nc(N)nc(N)c32)cc1 (stereo not given)	82.8% (inactive)
Cc1ccc2c(c1)C(=O)/C(=C/c1ccc([N+](=O)[O-])cc1)S2	109% (inactive)
C#C[C@]1(O)CC[C@H]2[C@@H]3CC=C4c5sc(Nc6ccc(C(F)(F)F)cn6)nc5CC[C@]4(C)[C@H]3CC[C@@]21C	6.72% (active)
Nc1nnc(-c2c[nH]c3ncc(Br)cc23)c(-c2c[nH]c3ccc(Br)cc23)n1	5.14% (active)
Cn1cc(-c2nc(N)nnc2-c2c[nH]c3ccccc23)c2cc(Br)cnc21	20.5% (inactive)
COc1cccc(O)c1/C=C1\SCc2cc3c(OC)cccc3[o+]c21	101% (inactive)
Cc1ccc2sc3c(c2c1)Oc1nc[nH]c(=O)c1C3c1cccc(F)c1 (stereo not given)	107% (inactive)
C#CCOc1cc(N(CC)CC)ccc1C(C(=O)NC(C)(C)C)N(C(=O)C1CCc2cc(F)ccc2O1)c1ccc(F)cc1F (stereo not given)	39.7% (inactive)
O=C(Nc1ccc(Oc2ncnc3scc(Nc4n[nH]c(=S)s4)c23)cc1)C1(C(=O)Nc2cccc(C(F)(F)F)c2)CC1	111% (inactive)
COc1ccc(NCc2cn(-c3ccc(C(=O)O)cc3)nc2-c2ccc(F)cc2)cc1C(F)(F)F	41.6% (inactive)
COc1cc(C2CC(c3ccccc3)=Nc3c(N)nc(N)nc3N2)ccc1Oc1nc(NCCO)nc(N2CCOCC2)n1 (stereo not given)	92.4% (inactive)
O=C(c1ccccc1)c1ccc2nc(-c3ccccc3Br)[nH]c2c1	-9.65% (active)
CCn1c(SCC(=O)Nc2ccc(-c3nc4ccccc4[nH]3)cc2)nc2ccccc2c1=O	44.7% (inactive)
CCOC(=O)c1ccc(NC(=O)CSC(CC(=O)c2sc(Nc3ccccn3)nc2C)c2ccccc2F)cc1 (stereo not given)	3.92% (active)
Cn1cc(-c2cc3nc(-c4c[nH]c5ccccc45)cc(N)n3n2)c2cc(Cl)ccc21	-12.6% (active)
Cn1cc(-c2cc(N)n3nc(-c4cn(C)c5ccccc45)cc3n2)c2cc(F)ccc21	-9.43% (active)
O=C1NC2C=CC=CC2/C1=C1/SC(=S)N(C2CC(=O)N(c3ccc(Br)cc3)C2=O)C1=O (stereo not given)	53.9% (inactive)
O=C(CC(=O)Nc1ccc(Oc2ncnc3scc(Nc4n[nH]c(=S)s4)c23)cc1)Nc1ccc(Cl)cc1	58.1% (inactive)
Fc1ccc(-c2csc(Nc3cccc(Nc4nc(-c5ccc(F)cc5)cs4)c3)n2)cc1	59.1% (inactive)

SMILES	growth
COc1ccc(OC)c(-n2cc(C#N)c(N)c2C(=O)c2ccc(Cl)cc2Cl)c1	11.4% (inactive)
O=C1S/C(=C\c2ccc([N+](=O)[O-])cc2)C(=O)N1CCN1CCCCC1	116% (inactive)
C#C[C@]1(O)CC[C@H]2[C@@H]3CC=C4c5sc(Nc6ccc(N(C)C)cc6)nc5CC[C@]4(C)[C@H]3CC[C@@]21C	-1.45% (active)
COc1cccc(C(=O)CSc2nc(-c3ccc(OCc4ccccc4)c(OC)c3)c(C#N)c(=O)[nH]2)c1	101% (inactive)
O=C(CN1CCN(c2ncnc3c2cnn3-c2ccccc2)CC1)Nc1ccc(Cl)cc1	51.9% (inactive)
O=C1NC(=S)S/C1=C\c1cn(-c2ccccc2)nc1-c1ccc([N+](=O)[O-])cc1	18.5% (inactive)
COc1ccc(Cc2nn(CC(=O)N/N=C/c3ccc(Br)cc3)c(=O)c3c(C)noc23)cc1	40.5% (inactive)
COc1ccc(Cc2nn(CC(=O)N/N=C/c3ccc([N+](=O)[O-])cc3)c(=O)c3c(C)noc23)cc1	69.5% (inactive)
CC1(C)CC(=O)C2=C(C1)N(Cc1ccc(C(=O)O)cc1)C1=C(C(=O)CC(C)(C)C1)C2c1ccc(Cl)cc1	102% (inactive)
O=C(CC(=O)Nc1ccc(Oc2ncnc3scc(Nc4n[nH]c(=S)s4)c23)cc1)Nc1ccc(Br)cc1	75.9% (inactive)
Cc1ccc2c(c1)C(=O)/C(=C/c1c[nH]c3ccccc13)S2	29.2% (inactive)
COc1ccc(Cn2cc(C#N)c(N)c2C(C)=O)c(OC)c1	105% (inactive)
Cc1ccc(S(=O)(=O)N2CCN(S(=O)(=O)c3oc(-c4ccccc4)nc3C#N)CC2)cc1	75.7% (inactive)
COc1ccc(C(=O)COc2ccc(NC(=O)Nc3ccccc3)cc2)cc1	91% (inactive)
Cn1cc(-c2nnc(N)nc2-c2c[nH]c3ccc(F)cc23)c2cc(Br)cnc21	35.4% (inactive)
COc1cc(-c2nc3ccc(C)cc3[nH]2)ccc1OCc1nnc(-c2ccccc2Br)o1	19.4% (inactive)
COC(=O)CNC(=O)COc1c(OC)c(OC)cc2oc(-c3cccc(C(=O)Nc4ccc(Cl)cc4)c3)cc(=O)c12	94.7% (inactive)
Cc1cc(N=C2NC(=O)/C(=C/c3cc(C(C)(C)C)c(O)c(C(C)(C)C)c3)S2)n[nH]1	13% (inactive)
COc1cc(C2CC(c3ccc(Oc4ccc(Cl)cc4)cc3)=NN2c2nc(-c3ccc(Cl)cc3)c(C#N)c(N3CCOCC3)n2)cc(OC)c1OC (stereo not given)	111% (inactive)
COc1ccc(C2c3sc4ccc(C)cc4c3Oc3nc[nH]c(=O)c32)cc1 (stereo not given)	91.7% (inactive)
